# Experimental data taken from PubChem BioAssay (NCATS).
# Inconclusive results are not listed. A number with no mark means an inactive call. Active and inactive are the calls of the source. Calls follow the shape of the dose curve; as a rule, active = well fitted inhibition curve with a large enough effect; inconclusive = small, poorly fitted or top-dose-only effect; inactive = flat fitted curve, though single readings scatter.
# Assays:
# Test in all cases: Cytotoxic Profiling of Annotated Libraries Using Quantitative High-Throughput Screening (AID 1296008); also: nearly all actives have a fitted effect of over 60% in size
# Conditions in all cases: Five cell lines viability, CellTiter-Glo ATP luminescence, 48-72 h; max response: hits give low values
# [1] = test system: HEK293
# How it was run: (§1)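 Compounds were pin-transferred onto cells and incubated 48 or 72 hr at 37 degree Celsius, 95% humidity. CellTiter-Glo was added, plates sat 10 min at room temperature, then ATP-coupled luminescence was imaged as the viability read-out.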
# [2] = test system: HaCat
# How it was run: as §1
# [3] = test system: KB-3-1
# How it was run: as §1
# [4] = test system: NIH3T3
# How it was run: as §1
# % is scaled to controls: 0 for no effect and ±100 for the full control effect; potency is read from the fitted curve at half-maximal effect.
compound,measurement,setting,value
COC(=O)[C@@]1(c2ccc(C)cc2)C[C@H]1CN1CCC(O)(c2ccccc2)CC1,max response,[1],-9.08%
same,max response,[2],-4.07%
same,max response,[3],-2.51%
same,max response,[4],-2.42%
CC(C)C(C(=O)N(C)C(C)C(N)=O)N(C)C(=O)C1CCCN1C(=O)/C=C/C=C/C(O)C(C)O (stereo not drawn),max response,[1],4.88%
same,max response,[2],-10.3%
same,max response,[3],7.9%
same,max response,[4],2.29%
O=C(Nc1ccccc1-c1cn2c(CN3CCNCC3)csc2n1)c1ccc2ccccc2n1,max response,[1],-4.98%
same,max response,[2],-14.7%
same,max response,[3],2.25%
same,max response,[4],4.15%
Cc1cc(Nc2ncc3cc(-c4c(Cl)cccc4Cl)c(=O)n(C)c3n2)ccc1F,Potency,[1],2.31 µM (active)
same,Potency,[2],5.8 µM (active)
same,Potency,[3],2.59 µM (active)
same,Potency,[4],1.46 µM (active)
C[C@@H]1O[C@@H](O[C@H]2[C@H](OC(=O)[C@]34CCC(C)(C)C[C@H]3C3=CCC5[C@@]6(C)CC[C@H](O[C@@H]7O[C@H](C(=O)O)[C@@H](O)[C@H](O)[C@H]7O[C@@H]7O[C@H](CO)[C@H](O)[C@H](O)[C@H]7O)[C@@](C)(C=O)C6CC[C@@]5(C)[C@]3(C)C[C@H]4O)O[C@H](C)[C@H](O[C@@H]3O[C@H](C)[C@H](O)[C@H](O)[C@H]3O)[C@@H]2O)[C@H](O)[C@H](O)[C@H]1O[C@@H]1OC[C@@H](O)[C@H](O[C@@H]2O[C@H](CO)[C@@H](O)[C@H](O)[C@H]2O)[C@H]1O (stereo partly drawn),max response,[1],-75.9%
same,max response,[2],-0.834%
same,max response,[3],9.53%
same,max response,[4],3.95%
CC(C)CN(C[C@@H](O)[C@H](Cc1ccccc1)NC(=O)O[C@@H]1CO[C@H]2OCC[C@H]21)S(=O)(=O)c1ccc(N)cc1,max response,[1],-6.82%
same,max response,[2],-6.53%
same,max response,[3],-3.21%
same,max response,[4],-1.09%
C/C=C1\[C@H](OC2OC(COC3OC(CO)C(O)C(O)C3O)C(O)C(O)C2O)OC=C(C(=O)OC)[C@H]1CC(=O)OCCc1ccc(O)cc1 (stereo partly drawn),max response,[1],-70.9%
same,max response,[2],-0.414%
same,max response,[3],2.72%
same,max response,[4],-38.2%
Cc1[nH]c2ccccc2c1C1=C(NCCc2ccc(F)cc2)C(=O)N(C)C1=O,max response,[1],-22.2%
same,Potency,[2],8.2 µM (active)
same,max response,[3],-15.2%
same,Potency,[4],14.6 µM (active)
C=C[C@H]1[C@H](O[C@@H]2O[C@H](CO)[C@@H](O)[C@H](O)[C@H]2O)OC=C(C(=O)OC)[C@H]1CC(=O)O,max response,[1],3.67%
same,max response,[2],-3.58%
same,max response,[3],-3%
same,max response,[4],-8.69%
C[C@@H]1N[C@H]2N(C1=O)c1ccccc1[C@@]2(O)C[C@@H]1C(=O)N[C@@H](C)c2nc3ccccc3c(=O)n21,max response,[1],-21.5%
same,max response,[2],1.5%
same,outcome,[3],inactive
same,max response,[4],-0.438%
CC(C)(O[C@@H]1O[C@H](CO)[C@@H](O)[C@H](O)[C@H]1O)C(OC(=O)/C=C\c1ccc(O)cc1)C(=O)OCc1ccc(O[C@@H]2O[C@H](CO)[C@@H](O)[C@H](O)[C@H]2O)cc1 (stereo partly drawn),max response,[1],-30.7%
same,max response,[2],-19.6%
same,outcome,[3],inactive
same,max response,[4],-27.1%
COC(=O)C1=C2Nc3ccccc3C23CCN2CCCC(C(C)O)(C1)C23 (stereo not drawn),max response,[1],-3.43%
same,max response,[2],-21.7%
same,max response,[3],6.23%
same,max response,[4],1.02%
CC(=O)O[C@H]1C[C@@](O)(C(C)C)C2[C@@H](OC(=O)c3ccc(O)cc3)C[C@@]3(C)O[C@H]3C[C@]21C (stereo partly drawn),max response,[1],-5.37%
same,max response,[2],-5.18%
same,max response,[3],2.79%
same,max response,[4],-4.8%
COC(=O)CC(O)C1OC(c2ccccc2)C(O)C1O (stereo not drawn),max response,[1],2.88%
same,max response,[2],-28.3%
same,max response,[3],2.62%
same,max response,[4],-5.26%
CC(=O)O[C@]1(C(C)=O)CC[C@H]2[C@@H]3C[C@H](C)C4=CC(=O)C=C[C@]4(C)[C@@]3(F)[C@@H](O)C[C@@]21C,max response,[1],-1.51%
same,max response,[2],3.64%
same,outcome,[3],inactive
same,max response,[4],3.11%
O=C(Nc1ccc(S(=O)(=O)Nc2nccs2)cc1)C(c1ccccc1)c1ccccc1,max response,[1],-0.0195%
same,max response,[2],-1.59%
same,max response,[3],5.78%
same,max response,[4],3.11%
COc1ccc(CC2NCCc3c2[nH]c2ccc(C)cc32)cc1OC (stereo not drawn),Potency,[1],10.3 µM (active)
same,max response,[2],-6.85%
same,max response,[3],-15.3%
same,max response,[4],-1.6%
